In all, about 1,100 compounds were measured (“Wnt reporter firefly/Renilla luciferase ratio relative to plate median”: median about 1.1, highest 2% from about 1.6 on). Only a selection was taken, and the highest values are over-represented in it overall.
System: HEK293T (UBE3A T485A transfected, BAR Wnt reporter)
Assay: Wnt reporter firefly/Renilla luciferase ratio relative to plate median (fold (linear ratio)); higher = more Wnt/beta-catenin reporter activation
Settings: 24 h
In short: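 Using Fugene 6, HEK293T cells in white 384-well plates (4500 cells/well; DMEM, 10% FBS, 37°C, 5% CO2) were transfected with a BAR firefly luciferase Wnt reporter, TK-Renilla and an expression plasmid. After four hours, robots dosed the chemicals at 0.01–100 uM, and a Dual-Glo luciferase readout followed 24 h later. Per-plate median-centred firefly/Renilla ratios gave Wnt activity, while per-plate median-centred raw Renilla signals gave cell health. Four biological replicates were averaged.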

| Compound | Wnt reporter firefly/Renilla luciferase ratio (concentration: 0.1 uM) | Wnt reporter firefly/Renilla luciferase ratio (concentration: 1 uM) | Wnt reporter firefly/Renilla luciferase ratio (concentration: 10 uM) | Wnt reporter firefly/Renilla luciferase ratio (concentration: 100 uM) | Wnt reporter firefly/Renilla luciferase ratio (concentration: 0.01 uM) | Wnt reporter firefly/Renilla luciferase ratio (concentration: .1 uM) |
| --- | --- | --- | --- | --- | --- | --- |
| N#CSCSc1nc2ccccc2s1 [2-(Thiocyanomethylthio)benzothiazole] | 0.88 | 1.09 | 1.06 |  | 0.895 |  |
| OCC1OC(n2cnc3c(NC4CCCC4)ncnc32)C(O)C1O (stereo not drawn) [N6-Cyclopentyl adenosine] | 1.15 | 1.06 | 1.05 | 1.18 | 1.31 |  |
| CC1(C)C(=O)NC(=O)N1CO [1-(Hydroxymethyl)-5,5-dimethylhydantoin] | 1.14 | 0.992 | 1.12 | 1.59 |  |  |
| Cl.Nc1ccn([C@@H]2O[C@H](CO)[C@@H](O)[C@@H]2O)c(=O)n1 [Cytarabine hydrochloride] | 1.1 | 0.941 | 0.171 | 0.125 |  |  |
| Nc1ccc2c(c1)C(=O)c1ccccc1C2=O [2-Aminoanthraquinone] | 1.06 | 1.2 | 1.28 | 1.58 |  |  |
| CC(C)=CCC/C(C)=C/CO [Geraniol] | 1.1 | 1.26 | 1.15 | 1.75 |  |  |
| COC(=O)c1ccccc1C(=O)O [Monomethyl phthalate] | 1.05 | 1.09 | 1.11 | 1.4 | 1.05 |  |
| CC(C)(C)c1ccc(O)c(C(C)(C)C)c1 [2,4-Di-tert-butylphenol] | 0.984 | 1.32 | 1.13 | 1.1 |  |  |
| CC/C(=C(\c1ccccc1)c1ccc(OCCN(C)C)cc1)c1ccccc1.O=C(O)CC(O)(CC(=O)O)C(=O)O [Tamoxifen citrate] | 0.922 | 0.964 | 0.891 | 1.01 |  |  |
| CCOC(=O)C(C)Oc1ccc(Oc2cnc3cc(Cl)ccc3n2)cc1 (stereo unspecified) [Quizalofop-ethyl] | 1.1 | 1.03 | 1.09 | 0.981 | 0.779 |  |
| CCCC(=O)O [Butanoic acid] | 1.31 | 1 | 1.12 | 1.62 |  |  |
| NS(=O)(=O)c1cc2c(cc1Cl)NCNS2(=O)=O [Hydrochlorothiazide] | 1.41 | 1.17 | 1.12 | 1.32 |  |  |
| NC(=O)N1c2ccccc2C=Cc2ccccc21 [Carbamazepine] | 1.35 | 0.977 | 0.997 | 0.929 |  |  |
| Cc1cn([C@H]2C=C[C@@H](CO)O2)c(=O)[nH]c1=O [Stavudine] | 1.03 | 1.04 | 0.931 | 1.62 |  |  |
| Oc1ccccc1 [Phenol] | 0.93 | 1.28 | 1.19 | 1.35 |  |  |
| CCOCCOCCO [2-(2-Ethoxyethoxy)ethanol] | 0.833 | 1.24 | 0.948 | 1.26 |  |  |
| CCCCCCCCO [1-Octanol] | 0.948 | 0.949 | 1.11 | 1.09 |  |  |
| c1ccc(C(O[C@@H]2CCCN(CCc3ccc4c(c3)OCO4)C2)c2ccccc2)cc1 [Zamifenacin] | 1.15 | 1.05 | 0.996 | 1.13 |  |  |
| CCO[Si](CCCNC(N)=O)(OCC)OCC [1-[3-(Triethoxysilyl)propyl]urea] | 1.11 | 0.853 | 1.36 | 1.66 |  |  |
| CCOC(N)=O [Urethane] | 1.05 | 0.955 | 1.11 | 1.3 |  |  |
| CCCCOC(=O)c1ccccc1 [Butyl benzoate] | 1.4 | 0.911 | 1.09 | 1.11 |  |  |

| Compound | Wnt reporter firefly/Renilla luciferase ratio (concentration: 0.1 uM) | Wnt reporter firefly/Renilla luciferase ratio (concentration: 1 uM) | Wnt reporter firefly/Renilla luciferase ratio (concentration: 10 uM) | Wnt reporter firefly/Renilla luciferase ratio (concentration: 100 uM) | Wnt reporter firefly/Renilla luciferase ratio (concentration: 0.01 uM) | Wnt reporter firefly/Renilla luciferase ratio (concentration: .1 uM) |
| --- | --- | --- | --- | --- | --- | --- |
| CC(C)=CCC/C(C)=C\CO [(2Z)-3,7-Dimethylocta-2,6-dien-1-ol] | 1.17 | 0.941 | 1.5 | 1.03 |  |  |
| c1ccc2cc3c(ccc4ccccc43)cc2c1 [Benz(a)anthracene] | 1 | 0.949 | 1.29 | 0.737 |  |  |
| CCCCOC(=O)CCCCC(=O)OCCCC [Dibutyl hexanedioate] | 0.981 | 0.969 | 1 | 1.08 |  |  |
| Cc1ccc(C(C)C)c(O)c1 [Thymol] | 0.988 | 1.09 | 1.29 | 1.08 |  |  |
| CCNc1ccccc1 [N-Ethylaniline] | 0.799 | 1.03 | 0.96 | 1.2 |  |  |
| CC(C)COC(=O)CCCCC(=O)OCC(C)C [Diisobutyl adipate] | 1.11 | 1.15 | 1.28 | 1.44 |  |  |
| O=C([N-]S(=O)(=O)/C=C/c1ccccc1)c1ccc(F)cc1Cl.[Na+] | 1.15 | 1.07 | 0.657 | 0.3 |  |  |
| O=C(OCCCCCCOC(=O)c1ccccc1)c1ccccc1 [Hexane-1,6-diyl dibenzoate] | 0.955 | 0.846 | 1.01 | 1.37 |  |  |
| COc1ccc(CC(N)C(=O)NC2C(CO)OC(n3cnc4c(N(C)C)ncnc43)C2O)cc1 (stereo unspecified) [Puromycin] | 0.78 | 0.249 |  |  | 0.865 |  |
| CCCCc1ccc2c(n1)[C@@H](c1ccc(OC)cc1C[C@H](C)C(=O)[O-])[C@H](C(=O)[O-])[C@H]2c1ccc2c(c1)OCO2.[Na+].[Na+] | 1.37 | 1.08 | 1.18 | 0.429 |  |  |
| O=C(N[C@@H](c1ccccc1)[C@@H]1CCCCN1)c1cccc(C(F)(F)F)c1Cl | 0.912 | 1.24 | 0.921 |  |  |  |
| CCCCCCCCCCCC[N+](C)(C)C.[Cl-] [Dodecyltrimethylammonium chloride] | 1.41 | 1.1 | 0.377 |  |  |  |
| NCCO [Ethanolamine] |  | 0.968 | 1.41 | 2.04 |  | 1.09 |
| Nc1nc(=O)c2nc(CNc3ccc(C(=O)N[C@@H](CCC(=O)O)C(=O)O)cc3)cnc2[nH]1 [Folic acid] | 1.38 | 1.01 | 0.97 | 1.26 |  |  |
| CCCC(CCC)C(=O)O [Valproic acid] | 0.995 | 1.01 | 1.14 | 1.69 | 1.2 |  |
| CS(=O)(=O)c1ccc([C@@H](C[C@H]2CCC(=O)C2)C(=O)Nc2cnccn2)cc1Cl [Piragliatin] | 1.03 | 0.959 | 1.02 | 1.3 |  |  |
| C#C[C@]1(O)CC[C@H]2[C@@H]3CCC4=CC(=O)CC[C@@H]4[C@H]3CC[C@@]21CC [Norgestrel] | 0.82 | 1.09 | 1.07 | 1.36 |  |  |
| CCN(Cc1c(F)cccc1Cl)c1c([N+](=O)[O-])cc(C(F)(F)F)cc1[N+](=O)[O-] [Flumetralin] | 1.65 | 1.11 | 0.843 | 0.851 | 1.23 |  |
| O=C(c1ccc(O)cc1O)c1ccc(O)cc1O [2,2',4,4'-Tetrahydroxybenzophenone] | 1.29 | 1.33 | 1.49 | 0.463 |  |  |
| CC1COc2c(N3CCN(C)CC3)c(F)cc3c(=O)c(C(=O)O)cn1c23 (stereo unspecified) [Levofloxacin] | 1.2 | 1.05 | 1.11 | 1.45 | 1.21 |  |
| CC(C)c1cccc(C(C)C)c1NC(=O)[N-]S(=O)(=O)c1cc(C(C)(C)O)co1.[Na+] | 1.05 | 1.08 | 1.2 | 1.05 |  |  |

| Compound | Wnt reporter firefly/Renilla luciferase ratio (concentration: 0.1 uM) | Wnt reporter firefly/Renilla luciferase ratio (concentration: 1 uM) | Wnt reporter firefly/Renilla luciferase ratio (concentration: 10 uM) | Wnt reporter firefly/Renilla luciferase ratio (concentration: 100 uM) | Wnt reporter firefly/Renilla luciferase ratio (concentration: 0.01 uM) | Wnt reporter firefly/Renilla luciferase ratio (concentration: .1 uM) |
| --- | --- | --- | --- | --- | --- | --- |
| O=C(OCCOCCOC(=O)c1ccccc1)c1ccccc1 [Diethylene glycol dibenzoate] | 1.08 | 1.16 | 1.34 | 1.44 |  |  |
| CCCCCC(=O)O [Hexanoic acid] | 1.02 | 0.926 | 1.05 | 1.27 |  |  |
| S=C([S-])NCCNC(=S)[S-].S=C([S-])NCCNC(=S)[S-].[Mn+2].[Zn+2] [Mancozeb] | 0.999 | 0.95 | 0.951 |  | 0.932 |  |
| CC(=O)OCCOCCOCCOC(C)=O [Triethylene glycol diacetate] | 1.25 | 1.16 | 1.07 | 1.26 |  |  |
| CCOC(=O)C(C)Oc1ccc(Oc2nc3ccc(Cl)cc3o2)cc1 (stereo unspecified) [Fenoxaprop-ethyl] | 1.37 | 0.888 | 0.884 | 0.813 | 1.14 |  |
| CC(=O)Oc1ccccc1C(=O)O [Aspirin] | 1.2 | 1.04 | 1.15 | 0.812 |  |  |
| CC(C)CC(C=O)NC(=O)C(CC(C)C)NC(=O)C(CC(C)C)NC(=O)OCc1ccccc1 (stereo unspecified) | 0.85 | 2.61 |  |  | 0.993 |  |
| CS(=O)(=O)O.Cc1nccn1-c1ccc(Sc2cccc(C3(C(N)=O)CCOCC3)c2)cc1 | 1.01 | 0.73 | 0.387 | 0.282 |  |  |
| CC[C@H](c1ccc(O)cc1)[C@@H](CC)c1ccc(O)cc1 [meso-Hexestrol] | 0.858 | 1.05 | 0.711 | 0.0535 |  |  |
| CC[C@]1(O)C[C@H]2C[N@](CCc3c([nH]c4ccccc34)[C@@](C(=O)OC)(c3cc4c(cc3OC)N(C=O)[C@H]3[C@@](O)(C(=O)OC)[C@H](OC(C)=O)[C@]5(CC)C=CCN6CC[C@]43[C@@H]65)C2)C1 [Vincristine] |  |  | 0.418 |  | 0.387 |  |
| O=N[O-].[Na+] [Sodium nitrite] | 1.13 | 0.943 | 1.4 | 1.29 |  |  |
| CCCCOC(=O)C(C)Oc1ccc(Oc2ccc(C(F)(F)F)cn2)cc1 (stereo unspecified) [Fluazifop-butyl] | 1.71 | 1.15 | 1.54 | 1.13 | 1.15 |  |
| O=C(O)c1ccccc1C(=O)OCc1ccccc1 [Monobenzyl phthalate] | 1.1 | 0.986 | 1.31 | 1.16 |  |  |
| CC(=O)c1ccc2c(c1)[C@H](NC(=O)c1ccc(F)cc1)[C@@H](O)C(C)(C)O2 [Carabersat] | 1.27 | 1.07 | 1.04 | 1.43 |  |  |
| Cc1cc2c(cc1C(F)(F)F)N(C(=O)Nc1ccc(Oc3cccnc3C)nc1)CC2.Cl | 1.03 | 1.4 | 0.768 | 0.554 |  |  |
| O=c1nc(-c2ccc(C(F)(F)F)cc2)[nH]c2c1CSCC2 | 0.688 | 0.648 | 0.664 | 0.578 | 0.923 |  |
| N#C[C@@H]1CC(F)(F)CN1C(=O)CNC1CC2CCC(C1)N2c1ncccn1 (stereo partly specified) | 0.985 | 0.923 | 0.937 | 0.82 |  |  |
| CC(C)=CCCC(C)=CC=O [3,7-Dimethyl-2,6-octadienal] | 1.11 | 1.26 | 1.03 | 1.09 |  |  |
| CCCCCCC(=O)O [Heptanoic acid] | 1.02 | 1.15 | 1.07 | 0.917 |  |  |
| CN1C(=O)CC[C@H]1c1cccnc1 [Cotinine] | 0.928 | 0.981 | 1.03 | 1.13 |  |  |
| CCCN(CCC)C(=O)SCC | 1.22 | 0.859 | 1.3 | 1.09 | 1.35 |  |
